Results as given in PubChem BioAssay (NCATS).
Where “and” joins values, the source holds several entries; their conditions need not be identical. Equal entries are not always repeated. Inconclusive results are not listed. The source holds several records for some structures; these can differ, active in one and inactive in another. Calls of active or inactive are those of the source. Calls follow the shape of the dose curve; as a rule, active = well fitted inhibition curve with a large enough effect; inconclusive = small, poorly fitted or top-dose-only effect; inactive = flat fitted curve, though single readings scatter.

Tests used:
Test in all cases: Cytotoxic Profiling of Annotated Libraries Using Quantitative High-Throughput Screening (AID 1296008); also: nearly all actives have a fitted effect of over 60% in size
Details in all cases: Five cell lines viability, CellTiter-Glo ATP luminescence, 48-72 h; max response: stronger effect = lower value
CRL-7250 = normal cell line; tested on: CRL-7250
Method in brief: (§1)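 Cytotoxicity was measured as CellTiter-Glo ATP luminescence, read after 10 min at room temperature. Compound treatment of the cells lasted 48 or 72 hr at 37 degrees Celsius in a qHTS format.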

HEK293 = tested on: HEK293
Method in brief: as §1

HaCat = tested on: HaCat
Method in brief: as §1

KB-3-1 = tested on: KB-3-1
Method in brief: as §1
% is scaled to controls: 0 for no effect and ±100 for the full control effect; potency is read from the fitted curve at half-maximal effect.

CC1(N2CCC(n3c([C@@H]4CCCNC4)nc4ccccc43)CC2)CCCCCCC1
inactive: max response (HaCat) -28.8%
active: Potency (CRL-7250) 14.8 µM | Potency (HEK293) 4.69 µM and 7.31 µM

CCNC(=O)CC1N=C(c2ccc(Cl)cc2)c2cc(OC)ccc2-n2c(C)nnc21 (centres undefined)
inactive: max response (CRL-7250) -29.2% and -3.83% | max response (HEK293) -10.4% | outcome (HEK293) | max response (HaCat) -4.28% and 0.244% and -23.7% | max response (KB-3-1) -3.15% | outcome (KB-3-1)
active: Potency (CRL-7250) 1.64 µM | Potency (HEK293) 6.51 µM

COc1ccc2c(c1)[C@]13CCCCC1C(C2)N(C)CC3 (some centres undefined)
inactive: max response (CRL-7250) 4.77% | outcome (HEK293) | max response (HaCat) -2.03% | max response (KB-3-1) 9.18%

CCC(=O)O[C@@H]1C=C2CCC3C(CCC4(C)C3CC[C@@H]4OC(=O)CC)C2CC1 (some centres undefined)
inactive: max response (CRL-7250) -3.72% | max response (HEK293) 2.37% | max response (HaCat) -20.7%

CC1=C(C(=O)O)N2C(=O)[C@@H](N)[C@H]2SC1
inactive: outcome (CRL-7250) | outcome (HEK293) | max response (HaCat) 3.51%

CC(C)[C@]12O[C@@H]1[C@@H]1O[C@]13[C@]1(O[C@H]1C[C@@H]1C4=C(CC[C@@]13C)C(=O)OC4)[C@H]2O
inactive: max response (CRL-7250) -124% | max response (HEK293) -111% | max response (HaCat) -144%
active: Potency (KB-3-1) 0.001 µM

C=C[C@@H]1CN2CCC1C[C@H]2[C@H](O)c1ccnc2ccccc12 (some centres undefined)
inactive: outcome (CRL-7250)

O=C(Oc1ccc([N+](=O)[O-])cc1)N1CCN(Cc2cccc(Oc3ccccc3)c2)CC1
inactive: max response (CRL-7250) -6.9% and 1.64% | max response (HEK293) 1.27% | max response (HaCat) 0.717% and -5.04% | max response (KB-3-1) -6.21% and -13.5%

O=C(Oc1ccc([N+](=O)[O-])cc1)N1CCC(C(O)(c2ccc3c(c2)OCO3)c2ccc3c(c2)OCO3)CC1
inactive: max response (HEK293) -16.1% | max response (HaCat) -5.43% | outcome (HaCat) | max response (KB-3-1) 5.68% and 6.78%
active: Potency (CRL-7250) 13.2 µM

O=[N+]([O-])c1ncc[nH]1
inactive: max response (CRL-7250) -4.09% | max response (HEK293) -7.79% | max response (HaCat) -7.46%

CC(=O)N(C)c1cccc(-c2ccnc3c(C(=O)c4cccs4)cnn23)c1
inactive: max response (CRL-7250) -13.2% | outcome (CRL-7250) | max response (HEK293) -28% and -16.5% | max response (HaCat) 3.39% | outcome (HaCat) | max response (KB-3-1) -3.54% | outcome (KB-3-1)

CC(N[C@H]1C[C@H]1c1ccccc1)c1ccc2c(c1)OCCO2 (some centres undefined)
inactive: max response (CRL-7250) 1.35% and -26.3% | max response (HEK293) 0.032% and -12.5% | outcome (HaCat) | max response (KB-3-1) 2.53% and -2.54%

C=CC(=O)NCNC(=O)C=C
inactive: max response (CRL-7250) -10.1% | outcome (HEK293) | max response (HaCat) -16.1% | max response (KB-3-1) 1.85%

Cc1c(N)nc([C@H](CC(N)=O)NC[C@@H](N)C(N)=O)nc1C(=O)N[C@H](C(=O)N[C@@H](C)[C@H](O)[C@@H](C)C(=O)N[C@@H](C(=O)NCCc1nc(-c2nc(C(=O)NCCC[S+](C)C)cs2)cs1)[C@@H](C)O)C(O[C@H]1O[C@H](CO)[C@H](O)[C@@H](O)[C@@H]1O[C@H]1O[C@H](CO)[C@@H](O)[C@H](OC(N)=O)[C@H]1O)c1cnc[nH]1 (some centres undefined)
active: Potency (CRL-7250) 10.5 µM | Potency (HEK293) 0.526 µM

Fc1cc(Br)ccc1CBr
inactive: max response (CRL-7250) -5.31% | max response (HEK293) -1.72% | outcome (HaCat)

C=C[C@@H]1CN2CCC1C[C@@H]2[C@@H](O)c1ccnc2ccccc12 (some centres undefined)
inactive: max response (CRL-7250) -5.2% | max response (HaCat) -17.4%
active: Potency (HEK293) 18.7 µM

O=c1[nH]c2ccc(Cl)cc2c(N[C@@H]2CN3CCC2CC3)c1-c1nc2ccccc2[nH]1
active: Potency (CRL-7250) 2.35 µM and 6.51 µM | Potency (HEK293) 0.059 µM | Potency (HaCat) 16.6 µM | Potency (KB-3-1) 3.72 µM
inactive: max response (HEK293) -122%

Cc1ccccc1-n1c(Cn2ncc3c(N)ncnc32)nc2cccc(C)c2c1=O
inactive: max response (CRL-7250) -1.16% | outcome (CRL-7250) | outcome (HEK293) | outcome (HaCat) | outcome (KB-3-1)

Nc1ccc(Cl)cc1
inactive: max response (CRL-7250) -5.83% | max response (HEK293) 4.83% | max response (HaCat) -11.6% | max response (KB-3-1) -17.1%

CO/C=C(/C(=O)OC)c1ccccc1Oc1cc(Oc2ccccc2C#N)ncn1
active: Potency (CRL-7250) 19.3 µM | Potency (HEK293) 8.63 µM

Oc1ccc2c3c1O[C@H]1[C@@H](O)C=C[C@H]4[C@@H](C2)NCC[C@@]341
inactive: max response (CRL-7250) -20.7% | max response (HEK293) -17.4% | max response (HaCat) -5.53% | max response (KB-3-1) -5.17%

C[C@]12CC[C@@H]3[C@@H](CCC4=CC(=O)CC[C@@H]43)[C@@H]1CC[C@@H]2OC(=O)CCc1ccccc1
inactive: max response (CRL-7250) 1.37% | outcome (HEK293) | max response (HaCat) -22.8%

O=C(N[C@H]1CN2CCC1CC2)c1ccc(Cl)cc1
inactive: outcome (CRL-7250) | max response (HEK293) -12.5% | outcome (HEK293) | outcome (HaCat) | outcome (KB-3-1)
